Assay results from PubChem BioAssay (Tox21).
Records with an inconclusive call do not appear. Unmarked numbers belong to inactive results. Calls of active or inactive are those of the source. Calls come from the whole dose curve; as a rule, active = well fitted cell-killing curve with a large enough effect in the repeat runs; inconclusive = weak or mixed curves, or effect the other way; inactive = no such curve, though single readings can be large or run the other way.

assay: qHTS assay for small molecule activators of the heat shock response signaling pathway - cell viability counter screen (AID 743209); conditions: HSE-bla HeLa viability, CellTiter-Glo luminescence, 5 h; series mostly up to 62.6 µM; note: nearly all actives have a fitted effect of over 50% in size
Excerpt: U.S. Tox21 Program National Center for Advancing Translational Sciences [NCATS] NIH Chemical Genomics Center [NCGC] U.S. Environmental Protection Agency [EPA] National Institutes of Environmental Health Sciences [NIEHS] National Toxicology Program [NTP] U.S. Food and Drug Administration [FDA] Tox21 Assay Overview: Various chemicals, environmental and physiological stress conditions may lead to the activation of heat shock response/ unfolded protein response (HSR/UPR). There are three heat shock transcription factors (HSFs) (HSF-1, -2, and -4) mediating transcriptional regulation of the human HSR. To identify the compounds that activate HSR signaling, HSE-bla HeLa cell line (Invitrogen, Carlsbad, CA, USA) containing a beta-lactamase reporter gene under the control of the heat shock response elements was used to screen Tox21 10K compound library. The cytotoxicity of the Tox21 compound library against the HSE-bla HeLa cell line was tested in parallel by measuring the cell viability using CellTiter-Glo assay (Promega, Madison, WI) in the same wells.
Tox21 Assay Protocol Summary: The CellSensor HSE-bla HeLa cells (Invitrogen, Carlsbad, CA, USA) were dispensed at 1500 cells/6uL/well into 1536-well black wall/clear bottom plates using a Multidrop combi (Thermo Fisher Scientific, Waltham, MA) dispenser. After the assay plates were incubated at 37 C and 5% CO2 overnight, 23 nL of compounds dissolved in DMSO, positive controls or DMSO only was transferred to the assay plate by a Pintool station (Kalypsys, San Diego, CA). The plates were incubated at 37 C for 5 h. After 1 uL of LiveBLAzerTM B/G FRET substrate was added using a Flying Reagent Dispenser (FRD, Beckman Coulter, Indianapolis, IN, USA), the plates were incubated at room temperature for 2.5 h, and fluorescence intensity was measured by an Envision plate reader (PerkinElmer, Shelton, CT). For cell viability readout that measures cytotoxicity, 3 ul/well of CellTiter-Glo reagent was added into the assay plates using a FRD. After 30 min incubation at room temperature, the luminescence intensity in the plates was measured using a ViewLux (PerkinElmer) plate reader.
% is set by controls: 0 for no effect and ±100 for the full control effect.

| SMILES | outcome | activity change, negative = cytotoxicity |
| --- | --- | --- |
| Cc1cccc2nccnc12 | inactive | – |
| CC(CC=O)CCCC(C)(C)O (stereo not given) | inactive | – |
| O=C(OCC(O)CO)c1ccccc1Nc1ccnc2c(C(F)(F)F)cccc12 (stereo not given) | inactive | – |
| c1ccc2nccnc2c1 | inactive | – |
| Cc1ccccc1N=O | inactive | – |
| CCCCCCCCCC(C)=O | inactive | – |
| Cc1cc(Cl)c(C)cc1Cl | inactive | – |
| CCCCCOC(=O)CCC | inactive | – |
| CN(C)CCOCCO | inactive | – |
| CC(=O)N[C@@H](CCC(=O)O)C(=O)O | inactive | – |
| CC(=O)c1ccc2c(c1)Cc1ccccc1-2 | inactive | – |
| Nc1ncnc(Nc2ccccc2)n1 | inactive | – |
| O=C(CCNNC(=O)c1ccncc1)NCc1ccccc1 | inactive | – |
| COC(=O)C1CC(=O)C(C(=O)OC)CC1=O (stereo not given) | – | 12.2% [at 5.95 µM] |
| COc1ccc(OC)c(Cl)c1 | inactive | – |
| O=P(O)(O)OP(=O)(O)O | inactive | – |
| COCCOCCOCCOCCO | inactive | – |
| CCCCNc1ccc(C(=O)OCCN(C)C)cc1 | inactive | – |
| CCn1ccc(NS(=O)(=O)c2ccc(N)cc2)nc1=O | inactive | – |
| CCOC(=O)CC(=O)c1ccccc1 | inactive | – |

| SMILES | outcome | activity change, negative = cytotoxicity |
| --- | --- | --- |
| Nc1ccc([N+](=O)[O-])c(N)c1 | inactive | – |
| Cc1c(I)c(=O)n(-c2ccccc2)n1C | inactive | – |
| C[Si](C)=O | – | 6.74% [at 5.95 µM] |
| CCC(C)NC(N)=O (stereo not given) | inactive | – |
| Cc1ccc2ccc(Cl)cc2n1 | inactive | – |
| Nc1cccc(O)c1 | inactive | – |
| CN(C)c1ccc(C=O)cc1 | inactive | – |
| CCC(C=O)CC | inactive | – |
| O=C1O[C@@H]2[C@@H](O)[C@H](O)O[C@@H]2[C@H]1O | inactive | – |
| CC(C)CC(C)CC(C)CC(C)COC(=O)c1ccccc1C(=O)OCC(C)CC(C)CC(C)CC(C)C (stereo not given) | inactive | – |
| CCOCCOCCOCC | inactive | – |
| O=C(OCC1(COC(=O)c2cccnc2)CCCC(COC(=O)c2cccnc2)(COC(=O)c2cccnc2)C1O)c1cccnc1 | inactive | – |
| Cc1ccccc1OCC(O)CO (stereo not given) | inactive | – |
| O=C(O)Cc1cn(-c2ccccc2)nc1-c1ccc(Cl)cc1 | inactive | – |
| C=Cc1ccccn1 | inactive | – |
| Cc1cc(C(C)(C)C)c(O)c(C)c1CC1=NCCN1 | inactive | – |
| COCCOCCOCCOCCOCCO | inactive | – |
| C[C@H](CCC(=O)O)[C@H]1CC[C@H]2[C@@H]3C(=O)C[C@@H]4CC(=O)CC[C@]4(C)[C@H]3CC(=O)[C@]12C | inactive | – |
| CCC(C)(CCC(C)C)C(=O)O (stereo not given) | inactive | – |
| CCN(CC)CC(=O)Nc1c(C)cccc1C | inactive | – |
